# Shown are actives, neighbours in structure and some others; about 21% of the full set was active somewhere.
# RORg inh – blocks mouse ROR gamma transcriptional activity; Drosophila S2 Gal4-RORgamma UAS-luciferase reporter, 20 h; 5.4% of 310,000 active; P51450; AID 2551; Potency, µM (top dose mostly 53.6 µM), inactives show top-dose activity change, negative = inhibition, usual class: inhibitors; note: potency is the fitted concentration of half-maximal effect; nearly all actives have a fitted effect of over 60% in size
# Target sequence (P51450 whole entry, looked up, the tested form may be a part): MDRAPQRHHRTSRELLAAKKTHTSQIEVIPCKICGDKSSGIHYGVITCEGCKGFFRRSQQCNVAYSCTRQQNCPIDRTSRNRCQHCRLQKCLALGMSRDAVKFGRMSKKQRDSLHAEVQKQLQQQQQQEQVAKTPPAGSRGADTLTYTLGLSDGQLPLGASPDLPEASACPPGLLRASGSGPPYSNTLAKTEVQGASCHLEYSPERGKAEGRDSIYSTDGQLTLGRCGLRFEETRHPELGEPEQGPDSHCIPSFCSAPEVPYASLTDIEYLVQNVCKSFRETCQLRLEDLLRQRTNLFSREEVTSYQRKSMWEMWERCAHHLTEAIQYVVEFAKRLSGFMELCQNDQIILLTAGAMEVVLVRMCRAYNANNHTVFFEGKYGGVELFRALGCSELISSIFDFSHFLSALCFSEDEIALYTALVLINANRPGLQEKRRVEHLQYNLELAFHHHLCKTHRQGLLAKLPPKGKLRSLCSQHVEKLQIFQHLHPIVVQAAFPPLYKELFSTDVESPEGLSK
#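 Compounds are pin-transferred onto Drosophila Schneider cells expressing a copper-inducible Gal4–ROR gamma transactivation domain fusion. After 1 hr, copper sulfate is added to 700 uM final; luciferase is read 20 hr later.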
# IL-1B inflam inh – inflammasome signaling inhibition, IL-1 beta readout | AID 743279 | THP-1 LPS/ATP IL-1B secretion, AlphaLISA, 16 h; hits give low values | 4.7% of 360,000 active | activity change, % at 57.5 µM; in the data active = activity change below about -50%; inconclusive = mostly about -30% to -49%
#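 THP-1 cells pretreated 1 hr with compounds (up to 57.5 uM final), then stimulated with LPS (250 ng/mL final) plus ATP (1.25 mM final); secreted IL-1B measured by AlphaLISA after 16 hr, decreased signal indicating inhibition.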
# DT40 TDP1 no CPT – qHTS for Inhibitors of human tyrosyl-DNA phosphodiesterase 1 (TDP1): qHTS in cells in absence of CPT | Potency, µM (doses to about 46.2 µM), for the others: at the highest dose activity change, negative = growth inhibition, actives largely listed as inhibitors | 15% of 420,000 active | DT40 Tdp1-/- hTDP1 cells, no CPT, ATP luminescence, 48 h | AID 686978, 2013; note: potency is the fitted concentration of half-maximal effect; nearly all actives have a fitted effect of over 55% in size
#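 A cellular qHTS used chicken DT40 cells lacking endogenous Tdp1 but carrying stably transfected human TDP1. Compounds were applied without camptothecin, and cell growth kinetics were judged by ATP-dependent luminescence after ≥48 hr.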
# VP16 counter – inhibits Gal4-VP16 luciferase reporter, ROR gamma counter-screen. Drosophila S2 Gal4-VP16 UAS-luciferase, luminescence, 20 h. Potency, µM (series often up to 53.6 µM), inactives show top-dose activity, negative = inhibition, usual class: inhibitors. 3.5% of 310,000 active;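 note: Gal4-VP16 expression switched on by copper sulfate through the metallothionein promoter; potency is the fitted concentration of half-maximal effect; nearly all actives have a fitted effect of over 50% in size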
# ELG1 repair inh – blocks ELG1-dependent DNA repair in HEK293T cells. HEK293T ELG1-luciferase reporter, luminescence, 16 h; DNA damage induced by 5-fluorouridine. AID 504467. Potency, µM (titrated, usually from 46.1 µM), for inactives: at the top dose activity change, negative = inhibition, actives largely listed as inhibitors. 2.3% of 330,000 active; note: potency is the fitted concentration of half-maximal effect; nearly all actives have a fitted effect of over 55% in size
#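 Step one: seed 2,000 cells per well. Step two: pin-transfer compound or DMSO alongside 5-fluorouridine. Step three: incubate 16 hr, 37 °C, 5% CO2. Step four: add ONE-Glo, wait 30 min, read luminescence.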
# TDP1 cell CPT – DT40-hTDP1 cell growth loss with CPT | chicken DT40 Tdp1-/-;hTDP1 cells + 20 nM CPT, ATP luminescence, 48 h | Potency, µM (series often up to 46.2 µM), without a hit: at the top dose activity change, negative = growth inhibition, usual class: inhibitors | 12% of 420,000 active; note: potency is the fitted concentration of half-maximal effect; nearly all actives have a fitted effect of over 55% in size
#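 Chicken DT40 Tdp1-/- cells stably complemented with human TDP1 were seeded at 400 cells/well in medium containing 20 nM camptothecin, exposed to pin-transferred compounds, and grown at 37 °C for at least 48 hr. Viability was read as ATP luminescence.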
# * hit, by the source's call; ? = inconclusive; / = not tested or not shown; [ ] = remark or other dose. Unless noted, calls come from the whole dose curve; as a rule, active = well fitted curve in the direction sought with a large enough effect; inconclusive = small, poorly fitted or top-dose-only effect, or another doubt; inactive = no such curve, though single readings can be large; an effect the other way counts as inactive or inconclusive. % is set by controls: 0 for no effect and ±100 for the full control effect.
SMILES,RORg inh,IL-1B inflam inh,DT40 TDP1 no CPT,VP16 counter,ELG1 repair inh,TDP1 cell CPT
COc1ccc(C(=O)c2cc([N+](=O)[O-])ccc2N2CCCC2)cc1,2%,12,5.2µM*,-3%,?,3.3µM*
CCCN1C(=O)CN(C2CCCCCC2)C(=O)C1c1ccc(C)cc1 (stereo unspecified),43%,13,?,5%,-2%,?
COc1ccc(CN(C2CCCC2)S(=O)(=O)c2ccc(-n3cnnn3)c(OC)c2)cc1OC,44%,-52*,?,-1%[0.365 µM],?,?
Cc1cc(NC(=O)C(C)SCC(=O)Nc2ccc(Br)cc2Br)no1 (stereo unspecified),/,-5,13µM*,/,-11%,?
CCC1CCCCN1CCCNC(=O)CSc1nc2nc(C)c(Cc3ccccc3)c(C)n2n1 (stereo unspecified),-8%,-67*,-14%,-15%,18%,0%
COc1cccc(N2CC(C(=O)Nc3nnc(SCc4cccnc4)s3)CC2=O)c1 (stereo unspecified),0%,35,?,-2%,4%,-15%
Cc1ccc(S(=O)(=O)NCC(c2ccco2)N2CCc3ccccc3C2)cc1 (stereo unspecified),/,2,?,/,6%,23µM*
Cc1cc(=O)n2cccc(O)c2n1,0.89µM*,-57*,4.6µM*,1.8µM*,?,3.7µM*
O=C(Nc1ccc(N2CCCC2)c(Cl)c1)c1cccs1,11%,/,-25%,-25%,?,-29%
O=C(CSc1nnc(CNC(=O)c2cccs2)o1)c1ccccc1,3%,21,?,15%,-14%,-26%
COc1cc(NC(=O)CSc2nc3ccccc3n2-c2ccccc2)c(C)cc1[N+](=O)[O-],?,3,?,-8%,?,?
CCNC(=O)C1(C)CCCN(Cc2cccc3c(OC)cc(C(=O)OCC)cc23)C1 (stereo unspecified),/,-16,?,/,/,?
CC(C)(C)c1ccc(C(=O)NCC(c2cccnc2)N2CCc3ccccc3C2)cc1 (stereo unspecified),/,/,1.8µM*,/,/,2.3µM*
CCn1c(CN2CCCCC2)nc2cc(NC(=O)COc3ccc(C(C)(C)C)cc3)ccc21,/,/,8.2µM*,/,/,12µM*
Cc1cc2c(cc1S(=O)(=O)N(CCN(C)C)Cc1ccccc1)OCC(=O)N2,/,/,?,/,/,13µM*
O=C(Nc1nc(-c2ccc3c(c2)OCCO3)cs1)C1CCCC1,-9%,0,?,2%,?,?
Cc1ccc(N2CCN(Cc3nnc(-c4ccc5c(c4)OCO5)o3)CC2)c(C)c1,/,/,23µM*,/,/,?
CCSc1nnc(NC(=O)c2cccc3ccccc23)s1,?,-1,-3%,-13%,16%,3%
COc1ccc2[nH]cc(C(=O)CNc3nc(C)cs3)c2c1,25%,-12,?,13%,?,?
CC(=O)c1ccc(NC(=O)c2ccc3c(=O)n4c(nc3c2)CCCCC4)cc1,16%,-13,?,5%,?,?
CCCCCC(=O)N/N=C(\C)c1ccccn1,0.35µM*,47,5.8µM*,0.56µM*,?,5.8µM*
CCCNC(=O)c1ccc(COc2ccc(CCC)cc2OC)o1,?,?,15µM*,-1%,?,?
O=C(NCCO)c1ccc2c3n(nc2c1)-c1ccc(Cl)cc1CO3,28%,-21,?,-1%,?,?
O=S(=O)(c1ccc2nc(-c3ccccc3)[nH]c2c1)N1CCN(c2ccc(Cl)cc2)CC1,-1%,6,?,-13%,?,?
COc1cccc(C(=O)Nc2ccccc2OCc2cc(=O)n3ccccc3n2)c1,/,/,?,/,/,-22%
SMILES,RORg inh,IL-1B inflam inh,DT40 TDP1 no CPT,VP16 counter,ELG1 repair inh,TDP1 cell CPT
CC1CCC2=NN(C(=O)c3ccco3)C(O)(C(F)(F)F)C2C1 (stereo unspecified),42%,12,-12%,-18%,5%,-19%
CCCSc1nnc(NC(=O)c2nc(SC)ncc2Cl)s1,13µM*,14,-2%,-39%,15%,-15%
CC(N)C(=O)NCC(=O)NC1CSSCC(C(=O)O)NC(=O)C(CO)NC(=O)C(C(C)O)NC(=O)C(Cc2ccccc2)NC(=O)C(C(C)O)NC(=O)C(CCCCN)NC(=O)C(Cc2c[nH]c3ccccc23)NC(=O)C(Cc2ccccc2)NC(=O)C(Cc2ccccc2)NC(=O)C(CC(N)=O)NC(=O)C(CCCCN)NC1=O (stereo unspecified),14%,/,/,-2%,/,/
Cc1ccccc1-c1cnc(-c2ccncc2)nc1C1CCCN(Cc2ccccc2O)C1 (stereo unspecified),/,/,?,/,/,-5%[9.04 µM]
C/C(=N\NC(=S)Nc1ccccc1C)c1ccc(O)cc1,10µM*,-2,?,?,1%,?
Cc1cccc(NC(=S)N2CCC(C(N)=O)(N3CCCCC3)CC2)c1C,-21%,28,2%,-11%,-1%,4%
Cc1oc(C(C)(C)C)cc1C(=O)N1CCN(c2ncccc2C(F)(F)F)CC1,30%,-6,23µM*,-6%,-14%,?
Cc1ccc(CNC(=O)c2cc(=O)c3cc(C)c(C)cc3o2)cc1,/,/,-27%,/,/,-18%
COc1ccccc1NC(=O)Nc1nc(CC(=O)Nc2ccc(OC)c(OC)c2)cs1,/,-2,?,/,-26%,-27%
COc1ccc(Cl)cc1NC(=O)CSC1=Nc2ccccc2C2=NC(CCC(=O)NCc3ccc(F)cc3)C(=O)N12 (stereo unspecified),/,/,16µM*,/,/,23µM*
CC(C)Cn1cnc2c(c(-c3ccccc3)c(-c3ccccc3)n2Cc2ccco2)c1=N,?,-65*,18µM*,-36%,-11%,21µM*
COc1cc2c(cc1OC)C1C(=O)c3ccc4c(c3OC1CO2)C=CC(C)(C)O4 (stereo unspecified),?,/,0.065µM*,0.13µM*,/,0.082µM*
O=C(Nc1ccccc1Oc1cccnc1)C1CCCN(Cc2ccccc2O)C1 (stereo unspecified),-15%,-19,15µM*,-1%,0%,?
CCS(=O)(=O)c1ccc(O)c(NC(=O)/C=C/c2ccccc2)c1,?,14,-9%,3%,?,0%
c1cc(C2OCCO2)cs1,/,11,-17%,/,/,3%
Cc1nnc(SCC(=O)N2CC(=O)Nc3ccccc32)n1Cc1ccccc1,14%,13,-2%,-8%,0%,2%

# Screening results as filed in PubChem.
